Among the data in the supplement of paper PMC4100887 are relative cell viability values, retold here.

For one test, the system named is IMR-90. The experiment in a line: relative cell viability (ATPlite) vs untreated control (fraction); higher = less toxic. The note with it: 1 µM; 72 h. A general note: ATP-based viability assays read luminescence as a measure of living cells.
Test [1] deals with K562. Described as above. The note with it: 1 µM; 72 h.
For test [2], the system named is K562. Put plainly: relative cell viability (ATPlite) vs untreated control, with imatinib (fraction); higher = less toxic. The note with it: 1 µM; 72 h; imatinib 0.125 µM.

Where a name gives a salt, the structure may show the parent alone. ± gives the standard deviation of the averaged measurements.

Consider `NC(N)=NCCNS(=O)(=O)c1cccc2cnccc12` [HA 1004, Dihydrochloride], for which the relative cell viability in the test with IMR-90 turned out to be 1.01 ± 0.1; with K562 [1], 0.851 ± 0.066; in the test on K562 [2] it was 0.756 ± 0.015.
As for `CCC(CO)Nc1nc(NCc2ccccc2)c2ncn(C(C)C)c2n1` [Roscovitine, (S)-Isomer], the relative cell viability with IMR-90 was determined as 1.04 ± 0.054; in the test with K562 [1], 0.912 ± 0.081; in the test on K562 [2] it was 0.729 ± 0.057.
On the same counts, the results for `COc1ccc(COc2ccc(Cc3cnc(N)nc3N)cc2OC)cc1` [cFMS Receptor Tyrosine Kinase Inhibitor] are 1.05 ± 0.12, 0.789 ± 0.061 and 0.699 ± 0.007.
As to `COc1ccc(Cl)cc1NC(=O)Nc1cc(C)nc2ccccc12` [IGF-1R Inhibitor II], the values for the relative cell viability in the test with IMR-90, in the test with K562 [1] and with K562 [2] were 1.04 ± 0.08, 0.933 ± 0.014 and 0.798 ± 0.018, respectively.
Take `Nc1nccc(-c2c(-c3ccc(F)cc3)ncn2C2CCNCC2)n1`: the relative cell viability is 0.923 ± 0.084 in the test with IMR-90, 0.755 ± 0.05 with K562 [1] and 0.662 ± 0.046 in the test with K562 [2].
The matching figures for `CCCCn1c2ccc(O)cc2c2c3c(c(-c4ccccc4Cl)cc21)C(=O)NC3=O` [Wee1 Inhibitor II]: 0.754 ± 0.44, 0.876 ± 0.086 and 0.748 ± 0.1.
With `O=C1NCCc2[nH]c(-c3ccnc(-c4cnc5ccccc5c4)c3)cc21` [MK-2 Inhibitor III], the relative cell viability with IMR-90 turned out to be 0.884 ± 0.11; in the test on K562 [1] it was 0.837 ± 0.085; with K562 [2], 0.709 ± 0.057.
In the case of `CN1C(=O)C(c2c[nH]c3ccccc23)=C(c2c[nH]c3ccccc23)C1=O` [Bisindolylmaleimide V], the relative cell viability in the test on IMR-90 was found to be 0.936 ± 0.091; in the test with K562 [1], 0.88 ± 0.053; in the test on K562 [2] it was 0.77 ± 0.0092.
Turning to `CC(=O)O/N=C1/C(c2c(O)[nH]c3cc(Br)ccc23)=Nc2ccccc21` [GSK-3 Inhibitor X], the relative cell viability with IMR-90 turned out to be 0.903 ± 0.052; with K562 [1] it was 0.885 ± 0.08; with K562 [2], 0.76 ± 0.036.
`COc1ccc2c(c1)c(C1=C(c3c[nH]c4ccccc34)C(=O)NC1=O)cn2CCCN(C)C`: the relative cell viability turned out to be 0.969 ± 0.082 with IMR-90, 0.872 ± 0.06 with K562 [1] and 0.755 ± 0.051 with K562 [2].
As for `O=c1cc(N2CCOCC2)oc2c1ccc1ccccc12` [DNA-PK Inhibitor II], the relative cell viability was 1 ± 0.061 in the test with IMR-90, 0.815 ± 0.041 in the test with K562 [1] and 0.754 ± 0.023 in the test with K562 [2].
In the case of `Nc1nc(Nc2ccc(S(N)(=O)=O)cc2)nn1C(=S)Nc1c(F)cccc1F` [Cdk1/2 Inhibitor III], the relative cell viability in the test with IMR-90 worked out at 1.11 ± 0.082; in the test on K562 [1] it was 0.0545 ± 0.0021; in the test on K562 [2], 0.0471 ± 0.0048.
For the compound `O=C(O)C=Cc1cc(Br)c(Br)c(Br)c1Br` [Casein Kinase II Inhibitor III, TBCA], the relative cell viability in the test with IMR-90 came out at 0.889 ± 0.14; in the test with K562 [1], 0.988 ± 0.082; in the test on K562 [2], 0.836 ± 0.044.
As to `Nc1ncnc2c1c(I)cn2[C@@H]1O[C@H](CO)[C@@H](O)[C@H]1O` [5-Iodotubercidin], the relative cell viability came out at 0.745 ± 0.14 in the test with IMR-90, 0.715 ± 0.12 in the test on K562 [1] and 0.702 ± 0.065 with K562 [2].
Take `CC(C)[C@H](CO)Nc1nc(Nc2cccc(Cl)c2)c2ncn(C(C)C)c2n1` [Purvalanol A]: the relative cell viability in the test on IMR-90 is 1.04 ± 0.11; in the test on K562 [1], 0.885 ± 0.065; in the test with K562 [2] it was 0.75 ± 0.072.
For `O=c1c(O)c(-c2ccc(O)c(O)c2)oc2cc(O)c(O)c(O)c12` [Quercetagetin], the relative cell viability in the test with IMR-90 stood at 0.88 ± 0.16; in the test on K562 [1], 0.799 ± 0.086; in the test on K562 [2], 0.64 ± 0.025.
As for `COc1cc2ncn(-c3cc(OCc4ccccc4S(C)(=O)=O)c(C#N)s3)c2cc1OC` [IKK-3 Inhibitor IX], the results for the relative cell viability with IMR-90, with K562 [1] and in the test with K562 [2] were 1.02 ± 0.11, 0.843 ± 0.084 and 0.764 ± 0.036, respectively.
On the same counts, the results for `N#Cc1c(NC(=O)c2cccc3ccccc23)sc2c1CCCC2` [JNK Inhibitor IX] are 0.97 ± 0.044, 0.143 ± 0.058 and 0.101 ± 0.04.
Consider `CCCCc1c(-c2ccc(OC)cc2)[nH]c2nccnc12` [Aloisine, RP106], for which the relative cell viability in the test with IMR-90 worked out at 0.897 ± 0.069; in the test with K562 [1] it was 0.929 ± 0.046; in the test on K562 [2], 0.819 ± 0.05.
Regarding `Cc1nc(-c2ccccc2)c(-c2ccncc2)o1`, the results for the relative cell viability with IMR-90, in the test with K562 [1] and with K562 [2] were 1.02 ± 0.093, 0.835 ± 0.077 and 0.649 ± 0.16, respectively.
As to `CCC(=O)Nc1ccc2ncnc(Nc3cccc(Br)c3)c2c1`, the relative cell viability in the test with IMR-90 came out at 0.982 ± 0.058; with K562 [1], 0.903 ± 0.031; in the test on K562 [2] it was 0.743 ± 0.05.
As to `COc1ccc(-c2cnc3c(-c4ccsc4)cnn3c2)cc1` [VEGF Receptor 2 Kinase Inhibitor IV], the relative cell viability in the test on IMR-90 was determined as 0.993 ± 0.1; in the test on K562 [1], 0.893 ± 0.072; with K562 [2], 0.726 ± 0.067.
As for `CCOc1nc(NC(=O)Cc2cc(OC)ccc2OC)cc(N)c1C#N` [JNK Inhibitor VIII], the relative cell viability with IMR-90 was 0.992 ± 0.081; with K562 [1], 0.983 ± 0.035; with K562 [2], 0.769 ± 0.053.
For the compound `c1ccc(-c2n[nH]c3c2oc2ccccc23)cc1`, the figures for the relative cell viability in the test with IMR-90, in the test with K562 [1] and in the test with K562 [2] were 0.943 ± 0.083, 0.868 ± 0.038 and 0.732 ± 0.04, respectively.
For the compound `Nc1ccc(-c2cccc3c(=O)cc(N4CCOCC4)oc23)cc1`, the relative cell viability with IMR-90 worked out at 0.822 ± 0.13; with K562 [1] it was 0.79 ± 0.094; in the test on K562 [2], 0.627 ± 0.056.
Consider `CCCC(=O)Oc1ccc2[nH]c(C(=O)c3cc4ccccc4[nH]3)cc2c1` [PDGF Receptor Tyrosine Kinase Inhibitor II], for which the relative cell viability amounted to 1.01 ± 0.064 in the test with IMR-90, 0.812 ± 0.097 in the test with K562 [1] and 0.77 ± 0.025 in the test with K562 [2].
The matching figures for `Cn1cnc2cc3c(Nc4cccc(Br)c4)ncnc3cc21`: 0.973 ± 0.054, 1.02 ± 0.078 and 0.874 ± 0.02.
As to `Brc1c(Br)c(Br)c2n[nH]nc2c1Br` [Casein Kinase II Inhibitor I], the relative cell viability in the test with IMR-90 was 1 ± 0.059; with K562 [1], 0.952 ± 0.068; with K562 [2], 0.833 ± 0.03.
Consider `CC(C)[C@H](CO)Nc1nc(Nc2cc(N)cc(Cl)c2)c2ncn(C(C)C)c2n1` [Aminopurvalanol A], for which the results for the relative cell viability in the test with IMR-90, in the test on K562 [1] and with K562 [2] were 0.837 ± 0.084, 0.916 ± 0.037 and 0.796 ± 0.025, respectively.
On the same counts, the results for `CC[n+]1c(/C=C/N(C)c2ccccc2)n(-c2ccccc2)c2ccc(-c3nc4ccccc4s3)cc21` [Akt Inhibitor IV] are 0.924 ± 0.1, 0.169 ± 0.082 and 0.0639 ± 0.02.
For the compound `CC[C@H](CO)Nc1nc(NCc2ccc(-c3ccccn3)cc2)c2ncn(C(C)C)c2n1` [CR8, (R)-Isomer], the results for the relative cell viability with IMR-90, in the test on K562 [1] and in the test with K562 [2] were 0.297 ± 0.51, 0.0971 ± 0.02 and 0.0846 ± 0.015, respectively.
Turning to `CCCCCCOC(=O)[C@]1(O)C[C@@H]2O[C@@]1(C)n1c3ccccc3c3c4c(c5c6ccccc6n2c5c31)C(=O)NC4`, the relative cell viability stood at 1.05 ± 0.14 in the test on IMR-90, 0.825 ± 0.056 with K562 [1] and 0.764 ± 0.02 in the test with K562 [2].
Turning to `CC(=O)c1ccc(N2CCOCC2)cc1O` [DNA-PK Inhibitor III], the values for the relative cell viability with IMR-90, with K562 [1] and in the test on K562 [2] were 1.02 ± 0.093, 0.878 ± 0.059 and 0.782 ± 0.027, respectively.
Take `O=[N+]([O-])c1ccc(-c2nc(-c3ccc(F)cc3)c(-c3ccncc3)[nH]2)cc1`: the relative cell viability in the test on IMR-90 amounted to 1.05 ± 0.089; in the test on K562 [1], 0.774 ± 0.031; with K562 [2] it was 0.693 ± 0.039.
Turning to `N#Cc1c(C2CCNCC2)cc(-c2c(O)cccc2OCC2CC2)nc1N` [IKK-2 Inhibitor VIII], the relative cell viability with IMR-90 came to 1.01 ± 0.12; with K562 [1] it was 0.871 ± 0.048; in the test on K562 [2], 0.718 ± 0.021.
